Sampled rows, rich in hits. Any-hit rate of the full collection: about 19%.
HT1080 IDH1KD tx: kills HT-1080 cells with IDH1 knockdown; HT-1080 IDH1 knockdown viability, ATP luminescence, 48 h; Potency, µM (doses to about 46.1 µM), inactives show at the top dose activity, negative = toxicity, actives largely listed as cytotoxic; actives 2% (n = 360,000); AID 686971;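 also: 0% = DMSO wells and -100% = cell-free medium wells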
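After a 2 h attachment period, IDH1KD HT-1080 cells took pin-transferred compound for 48 h at 37 °C; ATP-based luminescence after 10 min room-temperature reagent incubation reported viability.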
KB-V1 cytotox: KB-V1 MDR subline cytotoxicity; KB-V1 MDR cells viability, CellTiter-Glo, 72 h; Potency, µM (highest dose often 46.1 µM), usual class: cytotoxic; actives 3.4% (n = 400,000); AID 1347076; also: nearly all actives have a fitted effect of over 60% in size
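KB-V1 MDR subline cells in DMEM (phenol-red free, 10% FBS) exposed to compounds in qHTS concentration series for 72 h at 37 degrees C. Viability read by CellTiter-Glo luminescence; concentration-effect curves fitted after normalization and correction.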
HT1080NT lethal: kills 2HG-producing HT-1080-NT fibrosarcoma cells | HT-1080-NT fibrosarcoma viability, CellTiter-Glo ATP luminescence, 48 h | Potency, µM (top dose mostly 46.1 µM), inactives show top-dose activity, negative = less viability, most hits filed as cytotoxic | actives 1.6% (n = 360,000);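 also: NT is the 2HG producing partner of a matched IDH1 knockdown line; 0% = DMSO-treated cells and -100% = media-only wells without cells; nearly all actives have a fitted effect of over 55% in size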
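A 48-hour cytotoxicity screen used HT-1080-NT cells plated 2 hours before compound delivery. ATP-based CellTiter-Glo luminescence measured viability, normalized to DMSO and no-cell controls.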
TDP1 cell CPT: DT40-hTDP1 cell growth loss with CPT; chicken DT40 Tdp1-/-;hTDP1 cells + 20 nM CPT, ATP luminescence, 48 h; Potency, µM (doses to about 46.2 µM), for the others: top-dose activity change, negative = growth inhibition, actives largely listed as inhibitors; actives 12% (n = 420,000); AID 686979; also: nearly all actives have a fitted effect of over 55% in size
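Chicken DT40 Tdp1-/- cells stably complemented with human TDP1 were seeded at 400 cells/well in medium containing 20 nM camptothecin, exposed to pin-transferred compounds, and grown at 37 °C for at least 48 hr. Viability was read as ATP luminescence.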
DT40 TDP1 no CPT: qHTS for Inhibitors of human tyrosyl-DNA phosphodiesterase 1 (TDP1): qHTS in cells in absence of CPT | DT40 Tdp1-/- hTDP1 cells, no CPT, ATP luminescence, 48 h | Potency, µM (top dose mostly 46.2 µM), inactives show at the highest dose activity change, negative = growth inhibition, actives largely listed as inhibitors | actives 15% (n = 420,000); also: nearly all actives have a fitted effect of over 55% in size
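Readout: luminescence from CellTiter-Glo after 30 min in the dark at RT. Cells: DT40 Tdp1-/- with stable hTDP1, 400/well. Exposure: compounds alone, ≥48 hr, 37 °C.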
KB-3-1 cytotox: kills parental KB-3-1 adenocarcinoma cells; KB-3-1 viability, CellTiter-Glo ATP luminescence, 72 h; actives 1.4% (n = 400,000); AID 1347075; Potency, µM (doses to about 46.1 µM), most hits filed as cytotoxic; also: nearly all actives have a fitted effect of over 60% in size
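Viability of parental KB-3-1 cells, measured by CellTiter-Glo luminescence, followed a 72 h incubation at 37 °C with pinned compounds in phenol-red-free DMEM containing 10% FBS.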
Numbers without * were called inactive; i = inactive; ? = inconclusive; . = no result given; ! = not active in a repeat. Calls follow the shape of the dose curve; as a rule, active = well fitted curve in the direction sought with a large enough effect; inconclusive = small, poorly fitted or top-dose-only effect, or another doubt; inactive = no such curve, though single readings can be large; an effect the other way counts as inactive or inconclusive. Unless noted, % is scaled to controls: 0 for no effect and ±100 for the full control effect; potency is read from the fitted curve at half-maximal effect.

SMILES	HT1080 IDH1KD tx	KB-V1 cytotox	HT1080NT lethal	TDP1 cell CPT	DT40 TDP1 no CPT	KB-3-1 cytotox
CCOC(=O)c1c(C)[nH]c(C)c1S(=O)(=O)N1CCC(C(=O)Nc2ccc(C)c(N(C)C)c2)CC1	.	i	.	-26%	?	i
Cc1ccc(-c2nc(C=Nc3ccc(O)cc3)c(O)o2)cc1	?	?	?	7.3µM*	10µM*	i
COc1ccc(N=Nc2ccc(O)c3ncccc23)cc1	4.6µM*	i	?	2.1µM*	1.5µM*	i
Cc1ccc(S(=O)(=O)N(C)Cc2nc(-c3ccccc3)oc2C)cc1	.	i	.	?	?	i
O=C(NCCc1ccccc1)C1(S(=O)(=O)c2ccc(Cl)cc2)CC1	3%	i	13%	-25%	4%	i
Cc1ccc(Cl)cc1N1CCN(S(=O)(=O)c2cccc(S(=O)(=O)N3CCCC3)c2)CC1	0%	i	-7%	?	?	i
Cc1cc(C=C2C(=O)c3ccccc3C2=O)c(C)n1-c1ccc(Cl)cc1	13%	16µM*	9%	-23%	?	?
O=C(Nc1cccnc1)c1ccc(COCC(F)(F)F)cc1	-4%	?	-14%	13%	7%	i
C[C@H](CO)N1C[C@H](C)[C@H](CN(C)C(=O)NC2CCCCC2)Oc2ncc(Br)cc2C1=O	12%	i	12%	-10%	-19%	i
CCNC(=O)N1CCOCC1	2%	i	5%	0%	6.3µM*	i
CC(=O)c1cc(C#N)c(SCc2ccc(F)cc2)nc1C	1%	i	3%	6%	-2%	i
Cc1cccc2c1-c1sc(C(=O)NCCc3ccc(Cl)cc3)cc1CO2	.	?	.	13µM*	7.3µM*	?
COc1ccc(-c2ncccc2O)cc1	11%	i	14%	0%	-9%	i
CCN1Cc2cccc(C(=O)Nc3ccc(F)cc3)c2C1=O	.	i	.	-9%	-19%	i
Cc1[nH]n(-c2ccc([N+](=O)[O-])cc2)c(=O)c1C=NCCN1CCN(C(=O)C(C)C)CC1	?	?	?	12µM*	16µM*	?
NCCC(=O)N[C@H](Cc1cnc[nH]1)C(=O)O	.	.	.	9%	-3%	.
CCCCCC(=O)N1C[C@@H](O)[C@H](n2cc(C3CC3)nn2)C[C@@H]1c1ccccc1	-4%	i	-4%	?	16µM*	i
CCCCC[C@H]1CN(C2CCCCC2)C(=O)[C@@H]1CC(=O)NCc1ccccc1	4%	?	-3%	11µM*	13µM*!	?
Cc1ccc(Cl)cc1N1CCN(C(=O)Cn2ncc3c([nH]c4ccccc43)c2=O)CC1	.	?	.	?	?	i
COc1ccc(NC(=O)c2cc3c(s2)-c2c(C)cccc2OC3)c(OC)c1	.	?	.	?	23µM*	i
COc1ccc(-c2nc(Cn3c(SCc4ccccc4F)nc4ccncc43)c(C)o2)cc1OC	.	i	.	18µM*	21µM*	i
O=P(O)(O)O	.	.	.	-20%	-4%	.
CCOC(=O)Cc1csc(/N=C/c2c(O)n(-c3ccc(C)cc3C)c(=O)c3ccccc23)n1	0%	?	0%	?	16µM*	?
C/C(CC(=O)Nc1ccc(OCc2ccccc2)cc1)=N\NC(=O)C(=O)Nc1cccc(C)c1	-15%	?	-1%	?	9.2µM*	?
Cc1ccc2c(c1)nnn2C1CCN(S(=O)(=O)c2ccc(C(=O)N(C)C)cc2)CC1	-14%	9.2µM*	0%	-23%	?	?
SMILES	HT1080 IDH1KD tx	KB-V1 cytotox	HT1080NT lethal	TDP1 cell CPT	DT40 TDP1 no CPT	KB-3-1 cytotox
O=C(NNC(=O)c1cccc(S(=O)(=O)N2CCc3ccccc32)c1)c1ccccc1	?	?	-7%	?	5.2µM*	?
CC1=CC(C)(C)n2c(O)c(N=N)c3cc(C)cc1c32	7%	?	0%	?	23µM*	i
Cc1ccc(NS(=O)(=O)c2ccccc2F)cc1S(=O)(=O)N1CCCCCC1	1%	i	-1%	1%	-6%	i
Cc1nn(-c2ccccc2)c2c1C(c1ccc(O)c(O)c1)N1C(=N2)C(Nc2ccccc2)=Nc2ccccc21 (stereo unspecified)	1%	i	3%	6%	1%	i
COCC(=O)Nc1ccccc1-c1ccccc1	-2%	i	-4%	-9%	17%	i
O=c1c2ccc([N+](=O)[O-])cc2ncn1CCOc1ccc(Cl)cc1	2%	i	3%	18µM*	15µM*	i
COc1ccc(NS(=O)(=O)c2cccc(N/C(=N\S(=O)(=O)c3ccccc3)c3ccc(F)cc3)c2)cc1	?	i	?	21µM*	?	i
Cc1ccc(S(=O)(=O)NC(C)(C)CSc2nnc(Nc3ccccc3)s2)cc1	-19%	?	-12%	23µM*	?	i
COc1cc(C(=O)NNC(=O)/C=C/c2ccccc2)cc(OC)c1OC	-23%	i	-6%	-1%	-22%	i
Cc1cccc(-n2c(C)cc(C=C3C(=O)c4ccccc4C3=O)c2C)c1	4%	?	-3%	?	13µM*	i
CC1=C(C(=O)Nc2ccccc2C)C(c2ccco2)n2ncnc2N1 (stereo unspecified)	.	i	.	-8%	-26%	i
COc1ccc(NC(=O)c2c(NC(=O)CNCC(C)C)sc3c2CCC3)c(OC)c1	?	i	-10%	4.1µM*	6.5µM*	?
Cc1c(C(=O)N2CCC(Cc3ccccc3)CC2)sc2ncnc(NCc3ccccn3)c12	.	.	.	?	-29%	.

From PubChem BioAssay
